Shown are actives, neighbours in structure and some others; about 4.6% of the full set was active somewhere.
tim10-1 inh – tim10-1 yeast growth inhibition; actives 2.2% (n = 330,000); S. cerevisiae tim10-1 ts strain growth, BacTiter-Glo, 24 h; inhibition, % at 20 µM; AID 463190;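 active = inhibition of at least 40%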;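 note: mutant grown at 25 °C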
SKKanGAS inh – blocks kanamycin growth of S. pyogenes SKKanGAS strain; inhibition, % at 7.5 µM; BacTiter-Glo, 6 h; actives 1.3% (n = 300,000);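 active = mean replicate score, as percent of positive control median, at least 50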;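 note: strain carries kanamycin resistance gene driven by streptokinase promoter and grows in 40 µg/ml kanamycin; loss of luminescence reflects streptokinase promoter inhibition or plain growth inhibition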
tim23-1 inh – inhibits growth of tim23-1 mutant yeast | inhibition, % at 20 µM | S. cerevisiae tim23-1 growth, BacTiter-Glo luminescence, 24 h | actives 1.3% (n = 330,000);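 active = growth inhibition of the mutant yeast at or above 50%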;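 note: temperature-sensitive mutant grown at 25 °C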
PfHsp90 set2 – growth inhibition of yeast expressing Plasmodium Hsp90. actives 0.32% (n = 310,000). inhibition, % at 9.4 µM. S. cerevisiae expressing PfHsp90, BacTiter-Glo ATP, 48 h; yeast lacking PDR1 and PDR3 efflux regulators;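 active = every replicate shows inhibition above about 80%, whatever the replicate mean, limit read from the data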
NALP3 yeast inh – NALP3 inhibition in yeast | inhibition, % at 10 µM | Yeast reconstituted NLRP3/ASC/caspase-1, beta-gal luminescence, 24 h | actives 0.39% (n = 330,000) | AID 2825;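 active = inhibition of 50% or more; inactive = inhibition below 50%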
TIM10 inh – inhibits growth of TIM10 yeast strain; S. cerevisiae TIM10 strain growth, BacTiter-Glo luminescence, 24 h; inhibition, % at 10 µM; actives 1.4% (n = 330,000);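 active = inhibition of 40% or more at the single tested concentration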;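 note: wild-type TIM10 isogenic control strain grown at permissive 25 °C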
TIM10 conf – TIM10 yeast growth inhibition, confirmed. shares compounds with TIM10 inh. AID 463215. actives 63% (n = 4,600). inhibition, % at 10 µM. S. cerevisiae tim10 strain growth, BacTiter-Glo luminescence, 24 h;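 active = inhibition of yeast growth at or above a set limit in either of two replicates at 10 µM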; note: this counterscreen used the strain with wild-type TIM10
Numbers stand for hits; i = inactive; ? = inconclusive; nt = no result given.

SMILES	tim10-1 inh	SKKanGAS inh	tim23-1 inh	PfHsp90 set2	NALP3 yeast inh	TIM10 inh	TIM10 conf
COc1ccccc1N1CCN(C(=O)c2cc(-c3ccc(C)cc3)on2)CC1	i	i	i	i	i	40	36
Nc1nonc1NC(=O)NN=C1CCCCC1	i	i	i	i	i	i	nt
CC(c1ccco1)N(C(=O)c1ccccc1NS(=O)(=O)c1cc([N+](=O)[O-])ccc1Cl)c1ccccn1 (stereo not given)	i	i	i	i	i	45.1	33.5
O=C(NCc1ccccc1)C1CC(=O)N(c2ccc(OCC(=O)N3CCOCC3)cc2)C1 (stereo not given)	i	i	i	i	i	i	nt
COc1ccc(-c2nc(N3CCCCCC3)sc2C(=O)c2ccccc2)cc1	i	i	i	i	i	i	nt
COc1ccc(N(C(=O)c2ccco2)S(=O)(=O)c2ccc(F)cc2)cc1	i	i	i	i	i	42.5	i
COc1ccc(/C=C2\CCC/C(=C\C=N\N(C)C)C2=O)cc1	i	i	i	i	i	i	nt
CCOc1ccc(-c2nc(N)ncc2-c2ccc(OC)cc2)c(O)c1	i	i	i	i	i	i	nt
Cn1ccnc1C(=O)c1cccc(Br)c1	i	i	i	i	i	i	nt
O=C(CSc1nnc2ccc(-c3cccnc3)nn12)Nc1ccccc1	i	i	i	nt	i	i	nt
Cc1cc(C)nc(N2CCC(C(=O)N3CCN(c4cc(Cl)ccc4C)CC3)CC2)n1	i	i	i	i	i	46.8	i
CCOc1ccc(S(=O)(=O)n2c([N+](=O)[O-])cnc2C)c(C)c1C	i	i	i	i	i	97	i
O=C(Nc1nc(-c2cccs2)cs1)c1cccc(S(=O)(=O)N2CCCCC2)c1	i	i	i	i	i	42	31
COC(=O)CCCCCN1C(=O)/C(=C\c2ccncc2)SC1=S	i	i	i	i	i	41.8	28.4
CCc1ccc(/C=N/NC(=O)c2cc(-c3ccccc3OC)nc3ccccc23)s1	i	i	i	i	i	i	nt
Cc1cccc(Nc2c([N+](=O)[O-])c(=O)n(C)c3ccccc23)c1	i	i	i	i	i	i	nt
COC(=O)c1ccc(/C=C2\CCn3c2nc2cc(C(=O)O)ccc2c3=O)cc1	i	i	i	i	i	i	nt
O=C(Cn1ccc([N+](=O)[O-])n1)NCc1cccnc1	i	i	i	i	i	i	nt
CCN(CC)Cc1ccc(NC(=O)c2sc3cc(Cl)ccc3c2Cl)cc1	i	i	i	i	i	44	40
Cc1ccccc1/C=C1\Sc2ccc(C(=O)N3CCN(c4ccccn4)CC3)cc2N(C)C1=O	i	?	i	i	i	i	nt
O=S(=O)(Nc1nc2ccccc2s1)c1cnc(Cl)c(Br)c1	i	i	i	i	i	i	nt
Cc1ccc(S(=O)(=O)NCCn2cnc([N+](=O)[O-])n2)cc1	i	i	i	i	i	i	nt
O=C(COC(=O)c1ccc([N+](=O)[O-])s1)Nc1ncc(C(F)(F)F)cc1Cl	i	i	i	i	i	65	72
CC(=O)Nc1sc2c(c1-c1nc3ccccc3s1)CN(C(C)C)CC2	i	nt	i	i	i	64.6	i
CC(C)N1CCc2c(sc(NC(=O)c3nc4ccccc4s3)c2C(N)=O)C1	i	i	i	i	i	43.9	i
SMILES	tim10-1 inh	SKKanGAS inh	tim23-1 inh	PfHsp90 set2	NALP3 yeast inh	TIM10 inh	TIM10 conf
C[C@H]1c2cccc(O)c2C(O)=C2C(=O)C3(O)C(O)=C(C(N)=O)C(=O)[C@@H](N(C)C)[C@@H]3[C@@H](O)[C@@H]21 (stereo not given in full)	i	nt	i	i	i	i	nt
N/C(=N\OC(=O)Cc1cccs1)c1ccc(Br)cc1	i	i	i	i	i	i	nt
Fc1ccc(CNCC2CCCO2)cc1 (stereo not given)	i	i	i	i	i	97	i
Cc1cc(/C=C\c2ccccc2)nc2ccccc12	i	i	i	i	i	53	62
COc1cc(/C=N/NC(=O)COc2ccccc2C)ccc1OC(=O)c1cccs1	i	i	i	i	i	42.8	40.5
Clc1ccc(-c2noc(CSc3nnc(-c4ccncc4)n3-c3ccccc3)n2)cc1	i	i	i	i	i	48	36
CC(C)OC(=O)/C(C#N)=C\c1cccnc1	i	i	i	i	i	i	nt
COc1ccc(Cl)cc1/C=C1/C(=O)ON=C1C	i	i	i	i	i	i	nt

Screening results (PubChem)
